Where “and” joins values, the source holds several entries; their conditions need not be identical. Equal values may be shown once. Results filed as inconclusive are left out. Calls of active or inactive are those of the source. Calls come from the whole dose curve; as a rule, active = well fitted curve in the direction sought with a large enough effect; inconclusive = small, poorly fitted or top-dose-only effect, or another doubt; inactive = no such curve, though single readings can be large; an effect the other way counts as inactive or inconclusive. Starred links: 1 amine or outer side, 2 acyl side, 3 side chain; linkers in the order of their positions; H or OH if unused. Positions of bridges follow the written chain, without caps; N, C: chain ends. Non-standard residues stand in square brackets, D forms with d. Residues, ends and D or L forms follow the SMILES beside them. Chains are numbered I, II in the order given. Actinocin(9to1) = Cc1c2oc3c(C)ccc(C(=O)[*:1])c3nc-2c(C(=O)[*:2])c(N)c1=O; NMeV = CN[CH](C(=O)O)C(C)C; Sar = CNCC(=O)O
Assays:
[1] = BET inhibitor-based combinations targeting novel dependencies in MECOM-rearranged (r) AML: OCI-AML3 cell line (AID 2202232); settings: Potency: OCI-AML3 viability; note: nearly all actives have a fitted effect of over 35% in size
How it was run: (§1)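 A 48 hr incubation preceded viability reading by CellTiter-Glo, with 15 min room-temperature development. Dose series had 11 points; normalization used DMSO and empty wells; AUC was computed and mean-centered per line as Z-AUC.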

[2] = BET inhibitor-based combinations targeting novel dependencies in MECOM-rearranged (r) AML: MV-4-11 cell line (AID 2202233); note: nearly all actives have a fitted effect of over 45% in size
How it was run: (§2)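 Each compound is tested in an 11-point concentration series against 500 seeded cells/well for 48 hr. The luminescent viability signal is normalized to DMSO and blank wells, then reduced to AUC and a cell-line-centred Z-AUC.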

[3] = BET inhibitor-based combinations targeting novel dependencies in MECOM-rearranged (r) AML: HNT-34 cell line (AID 2202234); note: nearly all actives have a fitted effect of over 35% in size
How it was run: as §2

[4] = BET inhibitor-based combinations targeting novel dependencies in MECOM-rearranged (r) AML: UCSD-AML1 cell line (AID 2202235); note: nearly all actives have a fitted effect of over 40% in size
How it was run: as §2

[5] = BET inhibitor-based combinations targeting novel dependencies in MECOM-rearranged (r) AML: AML-191 cell line (AID 2202236; note: nearly all actives have a fitted effect of over 35% in size)
How it was run: as §1

[6] = BET inhibitor-based combinations targeting novel dependencies in MECOM-rearranged (r) AML: AML-194 cell line (AID 2202237; note: nearly all actives have a fitted effect of over 40% in size)
How it was run: as §1

Measured: Potency
Potency is the fitted concentration of half-maximal effect.

Nc1ncccc1-c1nc2ccc(-c3ccccc3)nc2n1-c1ccc(C2(N)CCC2)cc1
active: [1] 18.6 µM | [2] 11.8 µM | [3] 16.6 µM | [4] 16.6 µM | [5] 18.6 µM

C/C=C1\NC(=O)[C@H]2CSSCC/C=C\[C@H](CC(=O)N[C@H](C(C)C)C(=O)N2)OC(=O)[C@H](C(C)C)NC1=O
active: [1] 0.0105 µM | [2] 0.0118 µM | [3] 0.0083 µM | [4] 0.0105 µM | [5] 0.0148 µM | [6] 0.0235 µM

Cc1c2oc3c(C)ccc(C(=O)NC4C(=O)NC(C(C)C)C(=O)N5CCCC5C(=O)N(C)CC(=O)N(C)C(C(C)C)C(=O)OC4C)c3nc-2c(C(=O)NC2C(=O)NC(C(C)C)C(=O)N3CCCC3C(=O)N(C)CC(=O)N(C)C(C(C)C)C(=O)OC2C)c(N)c1=O (centres undefined) (I: TVP[Sar][NMeV] / II: TVP[Sar][NMeV]; ester I:1-I:C, II:1-II:C; linker I:N-II:N via Actinocin(9to1); configuration not given here)
active: [1] 0.0032 µM | [2] 0.0014 µM | [3] 0.0057 µM | [4] 0.0032 µM | [5] 0.0102 µM | [6] 0.0115 µM

C[C@@H]1Cc2c([nH]c3ccccc23)[C@@H](c2c(F)cc(/C=C/C(=O)O)cc2F)N1CC(C)(C)F
inactive: all assays above

c1ccc(-c2cc(CCC3CCNCC3)c3ccccc3n2)cc1
active: [1] 20.9 µM | [2] 20.9 µM | [3] 20.9 µM | [4] 26.3 µM | [5] 20.9 µM

Nc1n[n+]([O-])c2ccccc2[n+]1[O-]
inactive: [4]
active: [1] 18.6 µM | [2] 13.2 µM | [3] 16.6 µM | [5] 18.6 µM

O=C(NC1CC1)c1cccc(-c2ccc3c(NC(=O)C4CC4)n[nH]c3c2)c1
active: [1] 10.5 µM | [2] 8.33 µM | [3] 3.32 µM | [4] 4.68 µM | [5] 2.95 µM | [6] 4.68 µM

Nc1nc2c(c(=O)[nH]1)N1CN(c3ccc(C(=O)N[C@@H](CCC(=O)O)C(=O)O)cc3)CC1CN2 (some centres undefined)
active: [1] 1.66 µM | [2] 1.05 µM | [3] 9.34 µM | [4] 0.934 µM

C[C@@]12C(=O)OC(=O)[C@]1(C)[C@H]1CC[C@@H]2O1
active: [1] 3.72 µM | [2] 3.32 µM | [3] 2.95 µM | [4] 7.42 µM | [5] 2.95 µM | [6] 2.63 µM

C=C1CC[C@@H]2[C@](C)(CO)[C@H](O)CC[C@@]2(C)[C@@H]1C/C=C1/C(=O)OC[C@H]1O
active: [1] 3.72 µM | [2] 2.95 µM | [3] 5.25 µM | [4] 10.5 µM | [5] 5.9 µM | [6] 9.34 µM

COC1(c2sc3c(N4CCOCC4)nc(-c4cnc(N)nc4)nc3c2C)COC1
active: [1] 0.525 µM | [2] 0.59 µM | [3] 0.468 µM | [4] 0.186 µM

CC(=O)O[C@@]12CO[C@@H]1C[C@H](O)[C@@]1(C)C(=O)[C@H](O)C3=C(C)[C@@H](OC(=O)[C@H](O)[C@@H](NC(=O)OC(C)(C)C)c4ccccc4)C[C@@](O)([C@@H](OC(=O)c4ccccc4)[C@H]21)C3(C)C
active: [1] 0.0033 µM | [2] 0.0042 µM | [3] 0.0037 µM | [4] 0.0047 µM | [5] 0.0132 µM | [6] 0.0148 µM

Cc1cc(OCCCc2c3n(c4c(-c5c(C)nn(C)c5C)c(Cl)ccc24)[C@H](C)CN(c2cn(C)c4ccc(C(=O)O)cc24)C3=O)cc(C)c1Cl
active: [1] 2.63 µM | [2] 0.468 µM | [3] 2.95 µM | [4] 20.9 µM | [5] 20.9 µM | [6] 14.8 µM

COc1ccc(S(=O)(=O)N[C@@H](CNc2nc(C)nc(N3CCC(c4ccc5c(n4)NCCC5)CC3)c2C)C(=O)O)cc1
not listed: [6]
inactive: all other assays above

CCNC(=O)Nc1ccc(-c2nc3c(c(N4CCOC[C@@H]4C)n2)CCN(C2COC2)C3)cc1
active: [1] 1.48 µM | [2] 1.32 µM | [3] 1.05 µM

Cc1cc(C)c(CNC(=O)c2cc(-c3ccc(N4CCN(C)CC4)nc3)cc3c2c(C)cn3C(C)C)c(=O)[nH]1
inactive: [4]
active: [1] 18.6 µM | [2] 23.5 µM and 20.9 µM | [3] 23.5 µM

COc1ccc(-c2ccc3c(N4CCOC[C@@H]4C)nc(N4CCOC[C@@H]4C)nc3n2)cc1CO
active: [1] 0.148 µM | [2] 0.132 µM

Cc1c(Cl)cccc1S(=O)(=O)Nc1nc(CCN2CCOCC2=O)cs1
active: [1] 0.0742 µM
inactive: [2] | [3] | [4]

CNc1nc(-c2ccc3c(N)n[nH]c3c2)cc(N2C[C@@H](C(=O)NC3CCCCC3)CC[C@H]2C)n1
active: [1] 5.9 µM | [2] 14.8 µM | [3] 13.2 µM | [4] 0.742 µM | [5] 23.5 µM

COc1cc([C@@H]2c3cc4c(cc3[C@@H](O[C@@H]3O[C@@H]5CO[C@@H](C)O[C@@H]5[C@H](O)[C@@H]3O)[C@H]3COC(=O)[C@H]23)OCO4)cc(OC)c1O
active: [1] 0.934 µM | [2] 0.166 µM | [3] 1.48 µM | [4] 0.833 µM

O=C(NC[C@H](O)CO)c1ccncc1Nc1ccc(I)cc1F
active: [1] 0.0332 µM | [2] 5.9 µM | [3] 0.468 µM | [4] 0.372 µM | [5] 0.525 µM

CCCN(CCC)C(=O)C1=Cc2ccc(-c3ccc(C(=O)N4CCCC4)cc3)cc2N=C(N)C1
inactive: [4]
active: [1] 16.6 µM | [2] 16.6 µM | [3] 18.6 µM | [5] 18.6 µM | [6] 26.3 µM

COc1ccc([C@@H]2CC(=O)c3c(O)cc(O[C@@H]4O[C@H](CO[C@@H]5O[C@@H](C)[C@H](O)[C@@H](O)[C@H]5O)[C@@H](O)[C@H](O)[C@H]4O)cc3O2)cc1O
inactive: all assays above

COc1ccc([C@@H](O)[C@@H](C)Oc2ccc([C@H]3O[C@H](c4ccc(O[C@H](C)[C@H](O)c5ccc(OC)c(OC)c5)c(OC)c4)[C@H](C)[C@H]3C)cc2OC)cc1OC
active: [1] 1.05 µM | [2] 4.17 µM | [3] 23.5 µM | [4] 18.6 µM | [5] 18.6 µM

CC(C)C[C@H](NC(=O)c1cc2ccccc2s1)C(=O)N1CCN(C(=O)[C@H](CO)NS(=O)(=O)c2ccc(Cl)cc2Cl)CC1
inactive: [4]
active: [1] 18.6 µM | [2] 23.5 µM | [3] 26.3 µM

COc1cc(-c2cn(C)c(=O)c3cnccc23)c(OC)cc1CN(C)C
active: [1] 1.18 µM | [2] 4.17 µM
inactive: all other assays above

CC(=NNC(=O)c1cccc(S(=O)(=O)N2CCOCC2)c1)c1cc(Cl)ccc1O
active: [1] 5.25 µM | [2] 7.42 µM | [3] 2.63 µM | [4] 5.25 µM | [5] 2.09 µM | [6] 4.68 µM

Cc1ccc2nc(NCCN)c3ncc(C)n3c2c1
active: [1] 9.34 µM | [2] 4.68 µM | [3] 8.33 µM | [4] 7.42 µM | [5] 5.9 µM | [6] 8.33 µM

COC1=C(OC)C(=O)C(C/C=C(\C)CC/C=C(\C)CC/C=C(\C)CC/C=C(/C)CC/C=C(\C)CC/C=C(\C)CC/C=C(\C)CC/C=C(\C)CC/C=C(\C)CCC=C(C)C)=C(C)C1=O
inactive: all assays above

O=C([O-])C[O-].[Pt+2]
inactive: all assays above

CC/C(=C(/c1ccc(O)cc1)c1ccc(OCCNC)cc1)c1ccccc1
active: [1] 14.8 µM | [2] 8.33 µM | [3] 23.5 µM | [4] 9.34 µM | [5] 13.2 µM | [6] 13.2 µM

CC(C)c1cnn2c(NCc3ccccc3)cc(NCCCCCCN)nc12
active: [1] 23.5 µM | [2] 18.6 µM

Nc1ccn([C@@H]2O[C@H](CO)[C@@H](O)C2O)c(=O)n1 (some centres undefined)
active: [1] 3.32 µM | [2] 0.833 µM | [3] 0.0742 µM | [4] 0.0295 µM | [5] 0.0742 µM | [6] 0.0525 µM

Fc1cccc(-n2cnc3c(NCc4nc5c(F)c(F)ccc5[nH]4)nc(N4CCOCC4)nc32)c1
active: [1] 0.742 µM | [2] 0.263 µM | [3] 0.296 µM | [4] 0.296 µM | [5] 0.166 µM | [6] 0.372 µM

CN(C)C(=O)COC(=O)Cc1ccc(OC(=O)c2ccc(N=C(N)N)cc2)cc1
inactive: all assays above

O=c1[nH]nc2c3c(cccc13)NC(CN1Cc3ccccc3C1)=N2
active: [1] 16.6 µM | [2] 16.6 µM

C[C@H](NC(=O)CCC(F)(F)F)C(=O)N[C@@H]1C(=O)N(CCO)c2ncccc2-c2ccccc21
inactive: all assays above

CC(C)n1c(/C=C/[C@H](O)C[C@H](O)CC(=O)O)c(-c2ccc(F)cc2)c2ccccc21
active: [1] 3.32 µM | [2] 11.8 µM | [3] 8.33 µM

N#Cc1c(N)nc(N)nc1N[C@H](c1nc2c(F)ccc(Cl)c2c(=O)n1-c1cccnc1)C1CC1
active: [1] 6.61 µM | [2] 3.32 µM | [3] 16.6 µM | [4] 5.9 µM

Cc1c(NC(=O)c2cc(C(N)=O)nc3cc(F)ccc23)c(C(F)(F)F)nn1Cc1ccc(C(C)(C)C)cc1
active: [1] 23.5 µM | [5] 16.6 µM
inactive: [2] | [4]
